According to PubChem BioAssay (NCATS):
Records with an inconclusive call do not appear. Active and inactive are the calls of the source. Calls come from the whole dose curve; as a rule, active = well fitted inhibition curve with a large enough effect; inconclusive = small, poorly fitted or top-dose-only effect; inactive = flat fitted curve, though single readings scatter.

Legend:
Experiment in all cases: qHTS profiling for inhibitors of Plasmodium falciparum proliferation (AID 504749); note: nearly all actives have a fitted effect of over 60% in size
Details in all cases: P. falciparum in erythrocytes, SYBR Green DNA, 72 h; series mostly up to 28.7 µM
CP250 = system: CP250
Summary of the method: (§1)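 P. falciparum-infected erythrocytes (0.3% parasitemia, 2.5% hematocrit final) were exposed to compounds for 72 h at 37 C in 5% CO2, then lysed with SYBR Green buffer overnight at room temperature; parasite DNA fluorescence was normalized to artemisinin and DMSO controls.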

CP252 = system: CP252
Summary of the method: as §1

CP256 = system: CP256
Summary of the method: as §1

CP260 = system: CP260
Summary of the method: as §1

CP262 = system: CP262
Summary of the method: as §1

CP265 = system: CP265
Summary of the method: as §1

CP266 = system: CP266
Summary of the method: as §1

CP268 = system: CP268
Summary of the method: as §1

CP269 = system: CP269
Summary of the method: as §1

CP286 = system: CP286
Summary of the method: as §1

Measured: Potency
Potency is the fitted concentration of half-maximal effect.

CC(=O)Oc1cc(C(C)C)c(OCCN(C)C)cc1C
inactive: all assays above

CCCOc1ccccc1-c1nc2n[nH]nc2c(=O)[nH]1
inactive: all assays above

CNC1(C)C2CCC(C2)C1(C)C (centres undefined)
inactive: all assays above

CCOC(=O)C1=C(C)NC(C)=C(C(=O)OC)C1c1cccc(Cl)c1Cl (centres undefined)
inactive: all assays above

CC(=O)OCC1=C(C(=O)O)N2C(=O)[C@@H](NC(=O)Cc3cccs3)[C@H]2SC1
inactive: all assays above

O=C1CC2(CCCC2)CC(=O)N1CCCCN1CCN(c2ncccn2)CC1
inactive: all assays above

CN1CCN(C2=Nc3ccccc3Oc3ccc(Cl)cc32)CC1
inactive: all assays above

Cc1nc2ccccn2c(=O)c1CCN1CCC(C(=O)c2ccc(F)cc2)CC1
not listed: CP286
inactive: all other assays above

CCCCNC(=O)NS(=O)(=O)c1ccc(C)cc1
inactive: all assays above

O=C(O)CN(CCOCCOCCN(CC(=O)O)CC(=O)O)CC(=O)O
inactive: all assays above

NC1=NCC2c3ccccc3Cc3ccccc3N12 (centres undefined)
inactive: all assays above

NCCCNCCSP(=O)(O)O
inactive: all assays above

CCO/C([O-])=N/c1c[n+](N2CCOCC2)no1
inactive: all assays above

CC[N+](C)(C)c1cccc(O)c1
inactive: all assays above

CC(=O)Nc1nnc(S(N)(=O)=O)s1
inactive: all assays above

NC(=O)N1c2ccccc2C=Cc2ccccc21
inactive: all assays above

C[N+](C)(C)CCOC(=O)CCC(=O)OCC[N+](C)(C)C
inactive: all assays above

COC(=O)C1=C(C)NC(C)=C(C(=O)OC(C)(C)CN(C)CCC(c2ccccc2)c2ccccc2)C1c1cccc([N+](=O)[O-])c1 (centres undefined)
active: CP250 3.55 µM | CP252 3.55 µM | CP256 2.82 µM | CP260 2.24 µM | CP262 4.26 µM | CP265 3.55 µM | CP266 6.75 µM | CP268 7.57 µM | CP269 4.26 µM | CP286 2.51 µM

CCN(CC)CC(=O)Nc1c(C)cccc1C
inactive: all assays above
